PubChem BioAssay AID1159580 (chemical genetic matrix, 2015)
Out of some 5,500 compounds screened, about 2,000 (36%) were called active. Inconclusive results (about 18%) are left out. Cut-off read from the data, not from the text of the source: active = normalized growth mostly below about 0.91 (no sharp cut-off); inconclusive = no clear call, values can overlap the other calls; inactive = mostly above about 0.92. This is one part of the list.

Assay: chemical genetic growth profiling, strain panel (AID 1159580);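 note: tested at 20 µM; growth read once vehicle control cultures reached saturation at 30 °C; 1 = growth at the plate median or of vehicle wells; lower values mean less growth of the strain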
Conditions: growth OD
[1] = S. cerevisiae deletion strains, locus YAL013W, strain DEP1, active compounds read low
[2] = S. cerevisiae deletion strains, locus YBR229C, strain ROT2, active compounds read low
[3] = S. cerevisiae deletion strains, locus YDL101C, strain DUN1, active compounds read low
[4] = S. cerevisiae deletion strains, locus YDL134C, strain PPH21, active compounds read low
[5] = S. cerevisiae deletion strains, locus YDR150W, strain NUM1, active compounds read low
[6] = S. cerevisiae deletion strains, locus YEL061C, strain CIN8, active compounds read low
[7] = S. cerevisiae deletion strains, locus YGR078C, strain PAC10, active compounds read low
[8] = S. cerevisiae deletion strains, locus YHR030C, strain SLT2, active compounds read low
[9] = S. cerevisiae deletion strains, locus YHR087W, strain rtc3, active compounds read low
[10] = S. cerevisiae deletion strains, locus YJR043C, strain POL32, active compounds read low
[11] = S. cerevisiae deletion strains, locus YJR075W, strain HOC1, active compounds read low
[12] = S. cerevisiae deletion strains, locus YKL190W, strain CNB1, active compounds read low
[13] = S. cerevisiae deletion strains, locus YLR039C, strain RIC1, active compounds read low
[14] = S. cerevisiae deletion strains, locus YLR058C, strain SHM2 (second series), active compounds read low
[15] = S. cerevisiae deletion strains, locus YLR085C, strain ARP6, active compounds read low
[16] = S. cerevisiae deletion strains, locus YLR262C, strain YPT6, active compounds read low
[17] = S. cerevisiae deletion strains, locus YML094W, strain GIM5, active compounds read low
[18] = S. cerevisiae deletion strains, locus YMR219W, strain ESC1, active compounds read low
[19] = S. cerevisiae deletion strains, locus YMR263W, strain SAP30, active compounds read low
[20] = S. cerevisiae deletion strains, locus YMR307W, strain GAS1, active compounds read low
[21] = S. cerevisiae deletion strains, locus YNL153C, strain GIM3, active compounds read low
[22] = S. cerevisiae deletion strains, locus YNL298W, strain CLA4 (second series), active compounds read low
[23] = S. cerevisiae deletion strains, locus YNL322C, strain KRE1, active compounds read low
[24] = S. cerevisiae deletion strains, locus YNR030W, strain Alg12, active compounds read low
[25] = S. cerevisiae deletion strains, locus YPL055C, strain LGE1, active compounds read low
[26] = S. cerevisiae deletion strains, locus YPL241C, strain CIN2, active compounds read low
[27] = S. cerevisiae deletion strains, locus YPR135W, strain CTF4, active compounds read low

Measured: normalized growth

Cc1ccc(/C(N)=N\O)cc1F
active: [15] 1.32 [resistant]
inactive: [1] 0.998 | [2] 1 | [3] 1.01 | [4] 0.988 | [5] 0.995 | [6] 1.01 | [7] 1.01 | [8] 1.03 | [9] 1 | S. cerevisiae deletion strains, locus YJL187C, strain SWE1, active compounds read low 1.02 | [10] 1.01 | [11] 1.03 | [12] 0.988 | [13] 1.04 | [14] 1.02 | [16] 0.997 | [17] 1 | [18] 1 | [19] 1 | [20] 1.24 | S. cerevisiae deletion strains, locus YNL128W, strain TEP1, active compounds read low 0.975 | [21] 1.02 | [22] 1.02 | [23] 1 | [24] 0.989 | S. cerevisiae deletion strains, locus YOL006C, strain TOP1, active compounds read low 1.03 | [25] 1.03 | [26] 1.1 | [27] 1.07

N/C(=N/O)c1csc(-c2ccc(F)cc2F)n1
inactive: [1] 0.96 | [2] 0.978 | [3] 1.02 | [4] 0.995 | [5] 0.968 | [6] 1.01 | [7] 0.989 | S. cerevisiae deletion strains, locus YGR229C, strain SMI1, active compounds read low 0.995 | [8] 0.921 | [9] 0.98 | [10] 1 | [11] 1.02 | [12] 0.996 | [13] 0.933 | [14] 1.01 | [15] 1.14 | [16] 0.969 | [17] 0.933 | [18] 0.995 | [19] 0.997 | [20] 1.25 | [21] 0.986 | [22] 1.01 | [23] 1 | [24] 0.983 | [25] 0.943 | [26] 1 | [27] 0.844 | S. cerevisiae strains, strain wild type, active compounds read low 0.991
